This is a sample that favours compounds with a hit; in the whole collection about 12% have one here.
Sfp inh: inhibitors of Bacillus subtilis Sfp phosphopantetheinyl transferase; Biochemical Sfp PPTase activity, qHTS; Potency, µM, for inactives: largest response in the series, negative = inhibition, actives largely listed as inhibitors; 310,000 tested, 3.5% active; AID 1490;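 also: the enzyme is Sfp with the accession as filed and its product quenches rhodamine fluorescence; 0% = enzyme reaction without inhibitor and -100% = no enzyme wells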
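After 15 min at room temperature with compound, 15 nM Sfp received 5 uM rhodamine-CoA plus 12.5 uM BHQ-2-ybbR (50 mM Hepes pH 7.6, 10 mM MgCl2). Rate came from the fluorescence difference over 30 min, ex 525/em 598 nm.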
G9a block: G9a (human) methyltransferase inhibition; Q96KQ7; AID 504332; G9a H3K9 monomethylation, AlphaScreen, 2 h; Potency, µM (series often up to 102 µM), without a hit: at the top dose activity, negative = inhibition, hits mostly inhibitors; 350,000 tested, 8.8% active; also: % is scaled to controls: 0 for no effect and ±100 for the full control effect; nearly all actives have a fitted effect of over 75% in size
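Compounds were preincubated with 20 nM G9a for 15 min, after which biotinylated H3K9 peptide (500 nM) and SAM (20 uM) started a 2 h room-temperature reaction. Monomethylated product was quantified by antibody-based AlphaScreen chemiluminescence.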
JMJD2A Tudor inh: JMJD2A Tudor domain (human) inhibition | O75164 | 390,000 tested, 4.4% active | Potency, µM (series often up to 114 µM), inactives show at the highest dose activity change, negative = inhibition, usual class: inhibitors | AlphaScreen JMJD2A-Tudor / H3K4me3 peptide binding | AID 504339; also: % is scaled to controls: 0 for no effect and ±100 for the full control effect; nearly all actives have a fitted effect of over 50% in size
Target sequence (O75164 whole entry, looked up, the tested form may be a part): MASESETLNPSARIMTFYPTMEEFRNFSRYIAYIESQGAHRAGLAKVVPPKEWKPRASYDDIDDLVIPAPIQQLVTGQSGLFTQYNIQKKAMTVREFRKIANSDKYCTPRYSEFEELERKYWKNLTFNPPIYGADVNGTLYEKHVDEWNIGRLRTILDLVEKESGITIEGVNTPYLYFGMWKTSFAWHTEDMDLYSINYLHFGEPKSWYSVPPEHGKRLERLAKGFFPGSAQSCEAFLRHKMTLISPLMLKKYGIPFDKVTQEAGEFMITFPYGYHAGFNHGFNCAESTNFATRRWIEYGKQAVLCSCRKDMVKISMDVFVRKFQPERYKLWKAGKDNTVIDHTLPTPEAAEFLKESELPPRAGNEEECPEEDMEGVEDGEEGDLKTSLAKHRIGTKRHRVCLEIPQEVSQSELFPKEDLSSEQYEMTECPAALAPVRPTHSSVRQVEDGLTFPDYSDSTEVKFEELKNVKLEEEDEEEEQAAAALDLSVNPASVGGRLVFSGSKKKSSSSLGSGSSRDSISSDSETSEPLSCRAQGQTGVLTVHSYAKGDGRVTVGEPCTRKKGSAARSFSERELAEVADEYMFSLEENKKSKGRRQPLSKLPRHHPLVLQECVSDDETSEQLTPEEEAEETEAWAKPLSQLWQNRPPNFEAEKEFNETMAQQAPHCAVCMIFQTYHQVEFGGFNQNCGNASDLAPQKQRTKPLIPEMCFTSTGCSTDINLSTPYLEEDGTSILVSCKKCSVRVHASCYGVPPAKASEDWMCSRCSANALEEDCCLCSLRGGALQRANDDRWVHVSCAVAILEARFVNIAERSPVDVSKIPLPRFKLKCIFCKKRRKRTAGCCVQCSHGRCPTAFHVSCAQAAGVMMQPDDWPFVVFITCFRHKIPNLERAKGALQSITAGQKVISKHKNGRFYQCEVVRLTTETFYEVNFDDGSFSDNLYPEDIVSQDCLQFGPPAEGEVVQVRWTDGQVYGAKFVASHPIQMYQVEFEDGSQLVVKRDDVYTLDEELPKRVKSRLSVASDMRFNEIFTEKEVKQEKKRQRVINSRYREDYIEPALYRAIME
BAZ2B inh: BAZ2B (human) inhibition; Q9UIF8; AlphaScreen BAZ2B-H3K14Ac peptide displacement; Potency, µM (highest dose often 114 µM), inactives show at the highest dose activity change, negative = inhibition, hits mostly inhibitors; 360,000 tested, 4.4% active; also: % is scaled to controls: 0 for no effect and ±100 for the full control effect; nearly all actives have a fitted effect of over 60% in size
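Complex of BAZ2B and biotin-H3K14Ac (50 nM apiece) forms over 30 min at RT, then faces library compounds up to 110 uM for another 30 min; AlphaScreen beads added, 20 min dark incubation, luminescence read.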
HP1b chromo inh: inhibitors of HP1-beta chromodomain binding to methylated histone tails; P83916; AlphaScreen HP1-beta / biotin-H3K9me3 peptide binding; Potency, µM (series often up to 114 µM), inactives show at the top dose activity change, negative = inhibition, usual class: inhibitors; 390,000 tested, 0.56% active; also: nearly all actives have a fitted effect of over 70% in size
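AlphaScreen: HP1-beta (50 nM) preformed 30 min with biotin-H3(1-18)K9me3 peptide (50 nM) in PBS pH 7.4, 0.01% Tween-20. Compound added for 30 min at RT, then streptavidin donor/nickel chelate acceptor beads (10 ug/mL) for 30 min.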
L3MBTL1 block: blocks human L3MBTL1 | Q9Y468 | AlphaScreen L3MBTL1–H3K9me1 peptide binding | Potency, µM (titrated, usually from 57.1 µM), without a hit: at the highest dose activity, negative = inhibition, hits mostly inhibitors | 230,000 tested, 0.66% active | AID 485360; also: % is scaled to controls: 0 for no effect and ±100 for the full control effect; nearly all actives have a fitted effect of over 60% in size
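L3MBTL1 (50 nM) pre-complexed 30 min with biotinylated H3(1-15)K9me1 peptide (75 nM), then compounds added for 30 min at room temperature; AlphaScreen streptavidin donor/nickel chelate acceptor beads (10 ug/mL final) read after 30 min dark incubation.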
Active calls of the source: *; i = inactive; u = inconclusive; x = no result given; [ ] = another dose, or the depositor's remark. Calls follow the shape of the dose curve; as a rule, active = well fitted curve in the direction sought with a large enough effect; inconclusive = small, poorly fitted or top-dose-only effect, or another doubt; inactive = no such curve, though single readings can be large; an effect the other way counts as inactive or inconclusive. Potency is read from the fitted curve at half-maximal effect.

SMILES | Sfp inh | G9a block | JMJD2A Tudor inh | BAZ2B inh | HP1b chromo inh | L3MBTL1 block
CCCN1C(=O)c2ccccc2NC1c1ccc(OC)c(COc2cccc(C)c2C)c1 (centres undefined) | x | x | -6%[57.1 µM] | x | 11%[57 µM] | x
Cc1c(C)n(CCc2ccccc2)c2ncnc(NCCO)c12 | -5% | -31%[2.33 µM] | -32% | u | -22% | x
Cc1ccc(-c2ccc(SCC(=O)c3ccccc3)nn2)cc1 | -11% | 35µM* | 13% | -1% | 19% | 17%
COc1cccc(C(=O)Nc2ccccc2-c2nc(-c3ccc(C)cc3)no2)c1 | x | -25%[59 µM] | -9% | -32% | 12% | x
COc1cccc(-c2cncnc2Nc2ccc(F)cc2)c1 | 79µM* | 3%[0.501 µM] | x | x | x | x
O=C(NC(=S)Nc1ccc2nc[nH]c2c1)c1ccccc1 | -2% | 50µM* | -19% | -22% | 10% | x
COC(=O)CSc1nnc(-c2ccco2)n1Cc1ccco1 | 22µM* | u | -5% | x | 30% | -8%
Cc1ccc(CCNC(=O)c2c(C)oc3ncnc(N4CCOCC4)c23)cc1 | x | 2%[59 µM] | -2% | 13%[57.1 µM] | 42% | x
Cc1cc(NC2=CC(=O)C(=O)c3ccccc32)no1 | x | x | -17% | x | 3% | x
COc1ccc(NC(=O)Cn2cc(S(=O)(=O)N3CCC(C)CC3)c3ccccc3c2=O)cc1Cl | x | -20%[59 µM] | -15% | -17% | 24% | x
COc1ccc(OC)c(NC(=O)CCN2CCN(Cc3ccccc3)CC2)c1 | 4% | 50µM* | -31% | -9% | 14% | 5%
Cc1cccc(C)c1NC(=O)COC(=O)CSc1nnc(N)s1 | -11% | 18%[59 µM] | -5% | 12% | 34% | -8%
CCNc1ncc2nc(-c3ccc(Cl)cc3)c(=O)n(C[C@H]3CCCO3)c2n1 | 4% | 9%[0.501 µM] | x | x | x | x
O=C(O)c1ccccc1C(=O)c1ccc(-c2ccccc2)cc1 | 5% | 5%[2.33 µM] | -18% | 3% | 35% | x
CCCN(CCC(=O)Nc1ccccc1F)CC1CC1 | 6% | -50%[12.7 µM] | 13% | -13% | 20% | x
CC(C)(C)c1ccc(C(=O)NC(=S)NNC(=O)c2cccs2)cc1 | -26% | 40µM* | u | -37% | -25% | 7%
Cc1ccc(S(=O)(=O)N2CCC(C(=O)OCc3c(C)noc3C)CC2)cc1C | x | 40µM* | -4% | 6% | 29% | 8%
CN(C)CCCN(C(=O)COc1ccc(Cl)cc1)c1nc2cc3c(cc2s1)OCO3 | -10% | 71µM* | u | u | -9% | x
COC(=O)C1=C(C)NC(=O)NC1c1cn(-c2ccccc2)nc1-c1ccc(OC)c(Cl)c1 (centres undefined) | x | -10%[59 µM] | -30% | -8% | -14% | x
Cc1sc2ncnc(NCCN3CCOCC3)c2c1C | -24% | 8.9µM* | 1.6µM* | 50µM* | -50% | x
CCNc1ncc2nc(CCc3ccccc3)c(=O)n(-c3ccccc3)c2n1 | -24% | 11%[12.7 µM] | x | x | x | x
COc1ccc(NC(=O)CSc2oc(-c3ccco3)nc2S(=O)(=O)c2ccccc2)c(OC)c1 | x | 4%[59 µM] | -24% | 17% | 39% | x
CC(Oc1ccccc1)C(=O)NC1=NCCS1 (centres undefined) | 10% | u | 32µM* | -28% | 18% | 1%[11.4 µM]
O=C(O)CCc1ccc(-c2cccs2)n1CC1CCCO1 (centres undefined) | -20% | 18µM* | u | -33% | -2% | 15%[11.4 µM]
CCOc1ccccc1OCCOCCN1CC(C)OC(C)C1 (centres undefined) | 0% | 16µM* | u | u | -21% | 2%
SMILES | Sfp inh | G9a block | JMJD2A Tudor inh | BAZ2B inh | HP1b chromo inh | L3MBTL1 block
Cc1cc(=O)[nH]c(N/N=C/c2ccc(O)c(O)c2)n1 | u | 1% | 2.8µM* | 4% | 10%[57 µM] | x
O=C(O)Cc1cccc(OCCCN(Cc2cccc(C(F)(F)F)c2Cl)CC(c2ccccc2)c2ccccc2)c1 | 45µM* | 18µM* | x | x | x | x
O=C(/C=C/c1ccccc1)NC(=S)NNC(=O)c1cccnc1 | 23% | 22µM* | -19% | -8% | 23% | -3%
COc1c(C)cc(NC(=O)c2ccc3c(c2)NC(=O)CO3)cc1C | 11% | -2% | -18% | -14% | 16% | 5%
Cc1cccc(-n2cc(CNCCN3CCOC3=O)c(-c3cccc(F)c3)n2)c1 | 5% | x | -14% | 2% | 19% | 2%
Cn1c(SCC(=O)c2ccccc2)nnc1-c1ccc(O)cc1 | 79µM* | -5%[12.7 µM] | -10% | -4% | 19% | x
CCOc1ccccc1-c1nnc(SCc2ccc(Cl)cc2)o1 | x | 446%[59 µM] | 122% | i | 323% | x
COc1cc(-c2ncc3ccccn23)cc(OC)c1OC | 50µM* | 25µM* | 11µM* | 45µM* | 50µM* | x
COCCCNC(=O)C[C@H]1C[C@H](C(=O)N2CCOCC2)[C@@]2(CCC3CCCC3)c3[nH]c4cc(-c5ccco5)ccc4c3CCN2C1=O | x | x | 79µM* | x | u | -11%
CCCCCc1cc(=O)[nH]c(=S)[nH]1 | -5% | u | 8% | -14% | 51% | x
O=C(NC(=S)Nc1ccc(O)cc1)c1cncc(Br)c1 | x | x | -18% | x | 10% | x
CCOC(=O)C(=O)NNc1ccc(C)cc1 | -15% | u | -6% | 3% | 30% | 6%
CC1c2cccc(O)c2C(O)=C2C(=O)[C@]3(O)C(O)=C(C(N)=O)C(=O)C(N(C)C)C3C(O)C21 (some centres undefined) | -5% | u | x | x | x | x
O=C(C1CCCCC1)N(Cc1cccnc1)c1nc2ccc(F)cc2s1 | x | 6%[59 µM] | -25% | -3% | 4% | x
CCN(CC)CCn1c2ccccc2c2cnc(N)c(C#N)c21 | 14% | 35µM* | -21% | 10% | 8% | 1%
COc1cccc(/C=N/NC(=S)Nc2cccc(C(=O)O)c2)c1O | -1% | 40µM* | 16µM* | x | 41% | x
COc1cccc(C(=O)c2cn(CC(=O)Nc3cccc(C)c3C)c3nc(C)ccc3c2=O)c1 | x | -2%[59 µM] | -16% | -5% | 38% | x
COc1ccc(N(C(=O)COc2c(C)cccc2C)S(=O)(=O)c2ccc(Cl)cc2)cc1 | x | 6%[59 µM] | -21% | 2% | 32% | x
CCCCN(C(=O)Cn1nnc2ccccc21)C(C(=O)NCc1ccco1)c1ccncc1 (centres undefined) | 50µM* | u | -17% | -2% | 41% | 5%
Cc1cc(C)c(S(=O)(=O)Nc2ccc[nH]c2=O)c(C)c1 | 50µM* | 8.9µM* | -18% | 1% | 21% | -4%
O=C(Nc1nc(-c2ccccn2)cs1)Nc1ccc(F)cc1F | 11µM* | 2.8µM* | 40µM* | -28% | u | x
COc1cccc(-c2cn3nc(C)c(C)nc3n2)c1 | u | 20µM* | -17% | 12% | 49% | 26%

Assay outcomes from PubChem.
